# Bioassay records: PubChem, several laboratories
# LMP1 NFkB inh: Epstein-Barr LMP1 NF-kappaB reporter inhibition; 350,000 compounds, 0.69% hits; AID 504558; LMP1-induced NF-kappaB luciferase reporter cells, luminescence; inhibition, % at 12.5 µM; in the data active means inhibition above about 41%; inconclusive means no clear call, values can overlap the other calls
# TWEAK-Fn14 inh: blocks TWEAK-Fn14 interaction in a reporter cell assay. inhibition, % at 10 µM. TWEAK-stimulated Fn14 reporter cells, luciferase luminescence, 8 h. 360,000 compounds, 2% hits; in the data active means inhibition above about 50%
# TROY signal inh: blocks TROY-dependent signaling in reporter cells | Q293 LMP1-TROYcd NF-kB luciferase reporter, 4 h | 360,000 compounds, 0.98% hits | inhibition, % at 10 µM;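 active means compounds whose plate-normalised and pattern-corrected inhibition of the luciferase reporter signal at the single screening dose is 50% or more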
# Peg3 prom inh-1: Peg3 promoter activity inhibition. AID 588405. inhibition, % at 20 µM. 360,000 compounds, 1.7% hits. HeLa PEG-Prom luciferase reporter, luminescence, overnight;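 active means inhibition of at least 50% at 20 µM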
# Shn3 3UTR inh: Schnurri-3 reporter inhibition in Clone20 osteoblasts; inhibition, % at 12.5 µM; 360,000 compounds, 0.52% hits; Clone20 osteoblast Shn3 3'UTR firefly luciferase, 24 h;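 active means mean inhibition of at least 75% with every replicate also reaching 75%; inconclusive means mean inhibition at least 75% but some replicate below; inactive means mean inhibition below 75%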
# TRPM1 prom inh: reduces MITF-dependent TRPM1 promoter luciferase signal. SK-MEL-5 TRPM1 promoter luciferase, 24 h. inhibition, % at 12.5 µM. 330,000 compounds, 0.83% hits. AID 488899;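 active means mean inhibition across replicates of 60% or more, whatever share of single replicates reaches that level; inconclusive means some that reach 60%, reason not given; inactive means mean inhibition across replicates below 60%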
# Peg3 prom inh-2: confirmation of Peg3 promoter inhibitors. AID 602417. inhibition, % at 20 µM. 1,300 compounds, 84% hits. shares compounds with Peg3 prom inh-1. HeLa PEG-Prom luciferase reporter, luminescence, overnight;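 active means at 20 µM dose, 40% or more inhibition averaged across four replicates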
# A number is an active result; n = inactive; u = inconclusive; x = no result shown. Most compounds without a hit are left out; they make up all but 4.1% or so of the library.
SMILES,LMP1 NFkB inh,TWEAK-Fn14 inh,TROY signal inh,Peg3 prom inh-1,Shn3 3UTR inh,TRPM1 prom inh,Peg3 prom inh-2
C[N+]1=C(/C=C/Nc2ccccc2Cl)C(C)(C)c2ccccc21,n,n,n,n,n,n,x
OCCNCc1cc(Br)ccc1OCc1ccc(Cl)cc1Cl,n,n,n,65,n,n,62
COc1cc(/C=C2\SC(=S)N(CCC(=O)N3CCCCC3)C2=O)cc(OC)c1OC,n,n,n,67.8,n,n,47.1
c1ccc(-c2cc3c(nn2)CCc2nonc2-3)cc1,n,n,n,n,n,n,x
O=C(N/N=C\c1c(O)ccc2ccccc12)c1ccc(Cn2cccn2)o1,n,n,n,54,89,n,67
NC(C(=O)O)C1ON=C(Cl)C1O (centres undefined),n,n,n,59.0,n,n,62.0
O=C(NC1=C(NC2CCS(=O)(=O)C2)C(=O)c2ccccc2C1=O)c1ccccc1 (centres undefined),n,92,56,68,n,n,49
Cc1oc(-c2ccc3c(c2)OCCO3)cc1C(=O)O,n,106,84,96,n,n,89
Cc1cc(NC(=S)N(CCN2CCCCC2)Cc2ccco2)ccc1Cl,n,n,n,n,n,n,x
Cc1ccc(C(C)C)c(OCC(=O)NNCC(=O)Nc2cccc(F)c2)c1,n,n,n,n,n,n,x
CCC(CC)C(=O)N(C)c1c(C)nc2c(OCc3ccc(OC(F)F)cc3)cccn12,x,n,n,n,n,x,x
CCN1CCN(Cc2ccc(NC(=O)c3cc(NC(=O)C4=NN(c5ccccc5)C(=O)C4)cc(OC)c3)cc2C(F)(F)F)CC1,n,n,n,n,n,n,x
O=C(Nc1ccc(Cc2ccncc2)cc1)c1ccc([N+](=O)[O-])o1,n,n,n,102.8,98.3,n,95.1
O=C(CCSCc1ccccc1F)NCc1ccc(F)cc1,n,n,n,n,n,n,x
N#C/C(=C\c1ccc(OCc2ccc(C(=O)O)cc2)cc1)C(=O)N1CCOCC1,83.8,n,n,70.8,n,84.6,76.0
Clc1ccc(Cc2nc(-c3ccncc3)no2)cc1,n,n,n,n,n,n,x
COC(=O)c1cc(=O)n(Cc2ccco2)c(=Nc2ccc(F)cc2)s1,n,56,n,82,n,x,84
Cn1c(=O)c2c(SCc3ccccc3)nc(C3CC3)nc2n(C)c1=O,n,n,n,n,n,n,x
Oc1ccc(C[C@H]2CNCCN2CCc2cc(C(F)(F)F)cc(C(F)(F)F)c2)cc1,n,n,n,58.4,n,n,81.9
CN(CC(=O)Nc1ccc(Cl)cc1)C(=O)Cn1[nH]c(=O)c2ccccc2c1=O,n,n,n,n,n,n,x
CCCn1c(=N)n(CC(=O)c2ccc(Cl)cc2)c2ccccc21,n,n,n,66,n,n,60
O=C(CSc1n[nH]c(=O)n1C1CC1)Nc1ccccc1,n,n,n,n,n,n,x
Cc1ccc(C2CN(CCC(N)=O)C(=O)CO2)cc1 (centres undefined),n,n,n,n,n,n,x
Oc1c(Br)cc(Br)c2cccnc12,n,n,n,50,n,n,59
O=C(Nc1ccccc1)NN(C(=O)CCl)c1ccccc1,47,69,n,100,n,87,92
SMILES,LMP1 NFkB inh,TWEAK-Fn14 inh,TROY signal inh,Peg3 prom inh-1,Shn3 3UTR inh,TRPM1 prom inh,Peg3 prom inh-2
CCN(C(=O)COC(=O)/C=C/c1cccc(Br)c1)C1CCS(=O)(=O)C1 (centres undefined),n,n,n,n,n,n,x
Cc1cccc(C)c1NC(=O)CN(C)C(=O)C1CC1C (centres undefined),n,n,n,n,n,n,x
CC(=O)Nc1ccc(NC(=O)c2nc(S(=O)(=O)Cc3ccccc3)ncc2Cl)cc1,n,58,n,102,95,88,96
CCCCCCCCCCCCCCCC(O)C[N+](C)(C)CCO (centres undefined),n,n,n,104,n,n,87
CC(C)c1ccc(/C=N/NC(=O)c2nnn(-c3nonc3N)c2CN(C)C2CCCCC2)cc1,n,n,n,64.6,n,n,n
CN(C)Cc1csc(NC(=O)Nc2ccccc2Oc2ccccc2)n1,x,n,n,93,n,x,n
NC(N)=N/N=C/c1ccc(Cl)cc1Cl,n,n,n,69,n,n,83
CCOc1ccc2nc(NC(=O)c3cccc(-c4cc5ccccc5oc4=O)c3)sc2c1,n,n,n,89,n,n,n
CCCCC(=O)NC(c1ccccc1Cl)c1ccc2cccnc2c1O (centres undefined),72,n,n,58,88,71,65
Cc1ccc(S(=O)(=O)N2C[C@H]3C(=O)C[C@@H](c4ccccc4F)N(S(=O)(=O)c4ccc(C)cc4)[C@H]3C[C@H]2c2ccccc2F)cc1,x,n,n,n,n,x,x
CC(C)CC(N)c1csc(NC(=O)Nc2ccccc2C(C)(C)C)n1 (centres undefined),x,n,n,67,n,x,91
COC1CC(C)C(OC)c2cc(O)cc(c2O)NC(=O)C(C)=CC=CC(C)C(OC(N)=O)C(C)=CC(C)C1OC (centres undefined),48,n,n,57,n,72,48
CCC(C)Oc1cc(-c2ccnc(Nc3cccc(Cl)c3)n2)ccn1 (centres undefined),n,91,n,100,n,n,92
O=C(CNC(=O)c1ccc2ccccc2c1)NCc1ccc(F)cc1,n,n,n,n,n,n,x
COc1cc(-c2cc(C(=O)Nc3ccc(C)c(S(=O)(=O)N4CCOCC4)c3)c3ccccc3n2)cc(OC)c1OC,n,n,n,52.5,n,n,n
CC(C)c1nnc(NC(=O)CC(=O)Nc2ccccc2C(=O)O)s1,n,83,n,57,n,n,n
N#CC(C#N)=C1C=CC=CN1/C(=C\c1ccco1)C(=O)c1ccc(Cl)cc1,n,97,86,104,97,90,100
Cc1noc(-c2ccc(Cl)cc2)c1C(=O)O/N=C(\N)c1ccc(C(C)(C)C)cc1,n,n,n,112,n,n,98
COC(=O)CCNC(=O)Cc1ccc(S(=O)(=O)N2CCCCC2)s1,n,n,n,n,n,n,x
CC(=O)Nc1ccc(Nc2nc(C)c([N+](=O)[O-])c(Nc3ccccc3)n2)cc1,n,67,53,64,n,n,56
